# Data: PubChem BioAssay (NCATS)
# Results filed as inconclusive are left out. Activity calls are given as the source filed them. The call rests on the fitted dose curve; in most records, active means well fitted inhibition curve with a large enough effect; inconclusive means small, poorly fitted or top-dose-only effect; inactive means flat fitted curve, though single readings scatter.
# Tested on: Zika virus NS2B-NS3 protease
# Experiment: Primary screen GU AMC qHTS for Zika virus inhibitors (AID 1347154);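 further: 0% = no-inhibitor control and -100% = no-enzyme control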
# Conditions: Zika NS2B-NS3 unlinked protease, AMC fluorogenic substrate; series mostly up to 54.1 µM; activity change, negative = inhibition: at the top concentration
# Method in brief: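 Unlinked Zika NS2B hydrophilic domain/NS3 protease domain noncovalent complex (25 nM final) in 10 mM Tris-HCl pH 8.0, 0.01% Tween 20, with AMC peptide substrate. Fluorescence (ex 340, em 450 nm) change over 15 min, room temperature; percent inhibition fitted to 4-parameter Hill equation.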
# Further: nearly all actives have a fitted effect of over 70% in size.
SMILES,"activity change, negative = inhibition",Potency
Oc1ccc2c3c1O[C@H]1c4[nH]c5ccccc5c4C[C@@]4(O)C(C2)N(CC2CC2)CCC314 (some centres not stated),3.85% (inactive),
CO[C@H]1CC=C2CCN3CCC4=C(CC(=O)OC4)[C@]23C1,,inactive
COC(=O)N1CCN(C(=O)Cc2ccc(Cl)c(Cl)c2)C(CN2CCCC2)C1 (configuration not stated),1.01% (inactive),
N#CC(C#N)=Cc1cc(O)c(O)c(O)c1,20.1% (inactive),
CN1CCC(c2c[nH]c3ccc(O)cc23)CC1,,inactive
COc1ccc2[nH]cc(CCN)c2c1,,inactive
O=[N+]([O-])c1ccc2nc(N3CCNCC3)ccc2c1,-11.7% (inactive),
Cc1[nH]c2ccc(O)cc2c1CCN,,inactive
CCNC(=O)[C@H]1O[C@@H](n2cnc3c(N)ncnc32)[C@H](O)[C@@H]1O,,inactive
CC(C)[C@@]1(NC(=O)[C@@H]2C[C@@H]3c4cccc5[nH]cc(c45)C[C@H]3N(C)C2)O[C@@]2(O)[C@@H]3CCCN3C(=O)[C@H](Cc3ccccc3)N2C1=O,1.27% (inactive),
O=c1c2ccccc2[se]n1-c1ccccc1,14.3% [at 104 µM] (inactive),
CCCSP(=O)(OCC)SCCC,-4.09% [at 104 µM] (inactive),
Nc1ccc(CCN2CCN(c3cccc(C(F)(F)F)c3)CC2)cc1,-6.77% (inactive),
CN1CC[C@@]2(C)c3cc(OC(=O)Nc4ccccc4)ccc3N(C)[C@@H]12,-3.69% (inactive),
CCCN(CCC)CCc1c[nH]c2ccc(C(N)=O)cc12,-7.99% (inactive),
CC(C)(C)c1cc(C=C(C#N)C#N)cc(C(C)(C)C)c1O,,inactive
Cc1cccc(C(C)c2cnc[nH]2)c1C (configuration not stated),6.98% (inactive),
Cc1cc(C)cc(C(=O)OC2C[C@H]3CC[C@@H](C2)N3C)c1 (some centres not stated),14.8% (inactive),
CN1c2ccccc2C(NCCCCCCC(=O)O)c2ccc(Cl)cc2S1(=O)=O (configuration not stated),-0.305% (inactive),
CCCN(CCC)[C@@H]1CCc2cccc(O)c2C1,,inactive
CC(N)Cc1c[nH]c2ccc(OCc3cccs3)cc12 (configuration not stated),9.9% (inactive),
CC(N)Cc1c[nH]c2ccc(O)cc12 (configuration not stated),2.34% (inactive),
C=C(C)[C@H]1O[C@H]2CC[C@@]3(C)[C@@](O)(CC[C@H]4[C@@H]5OC(C)(C)[C@H]6C[C@@H]7C(=C)Cc8c(Cl)cc9[nH]c(c5c9c8[C@@]76O)[C@@]43C)[C@]23O[C@@H]3[C@H]1O,21.2% (inactive),

# Tested on: not listed separately
# Experiment: Confirmatory screen GU Rhodamine qHTS for Zika virus inhibitors qHTS (AID 1347157); further: potency means the concentration at half of the fitted maximal effect;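 on activity change, negative = inhibition: plate controls were no-inhibitor wells for no effect and no-enzyme wells for full effect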
# Conditions: purified enzyme assay, Rhodamine110 substrate fluorescence, 15 min; series mostly up to 114 µM; activity change, negative = inhibition: at the top concentration
# Method in brief: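 Enzyme 25 nM in Tris-HCl pH 8.0 + 0.01% Tween 20; compounds up to 114 microM, 15 min RT dark; + Rhod110 substrate 1.5 microM; read t0 and 15 min; delta fluorescence → % inhibition → 4-parameter Hill fit.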
SMILES,Potency,"activity change, negative = inhibition"
COC(=O)C1(C)CCC(O)C2(C)c3cc(O)c(C(C)C)cc3C(O)C(OC(C)=O)C12 (configuration not stated),24.2 µM (active),
CCCCCOc1cc2c(cc1-c1cc(/C=C/C(=O)O)ccc1O)C(C)(C)CCC2(C)C,1.75 µM (active),
COc1c(C(C)C)cc2c(c1O)[C@@]1(C(=O)O)CCCC(C)(C)C1CC2 (some centres not stated),6.85 µM (active),
CCN1CC2(COC)C3[C@@H](OC)C4C1C3(C1C[C@]3(O)[C@H](OC(=O)c5ccccc5)C1[C@]4(OC(C)=O)[C@@H](O)[C@@H]3OC)[C@H](OC)C[C@H]2O (some centres not stated),,1.83% (inactive)
